# Only some compounds are listed: those with a hit (about 5.4% of all), similar ones and a draw of the others.
# HSF1 inhib: HSF1 inhibition; NIH3T3-HGL HSE-luciferase, MG132-induced, luminescence 8 h; active compounds read low; activity change, negative = inhibition, % at 7.5 µM (by protocol); 0.77% of 300,000 active; AID 2098;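 active means more than half of replicate wells show activity change below -50%, luminescence cut by over half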;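 further: luciferase reports HSF-1 transcriptional activity via heat shock element; 0% = median of DMSO wells and -100% = zero luminescence signal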
# HSF1 activator: increases HSF-1 driven luciferase reporter signal; NIH3T3-HGL HSF-1 luciferase reporter, MG132, 8 h; 100% = twice DMSO control signal; activation, % at 9 µM; 1.7% of 300,000 active; AID 504408;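 active means mean replicate activation of at least 50% with a set share of replicates each reaching 50%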;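 further: 0% = median of the neutral control wells and 100% = twice that signal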
# NR0B1 inh: inhibitors of human orphan nuclear receptor DAX1 (NR0B1) | P51843 | HEK293 Gal4-DAX1 luciferase reporter, luminescence | inhibition, % at 6.75 µM | 0.99% of 340,000 active;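 active means inhibition above the mean over all tested compounds plus 3 SD, cut at about 4.2% in these data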;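 further: 0% = DAX1-transfected cells with DMSO and 100% = empty-vector control cells with DMSO; inhibition shows as a rise in luminescence from relieved DAX1 repression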
# Target sequence (P51843 207-470 limits assumed): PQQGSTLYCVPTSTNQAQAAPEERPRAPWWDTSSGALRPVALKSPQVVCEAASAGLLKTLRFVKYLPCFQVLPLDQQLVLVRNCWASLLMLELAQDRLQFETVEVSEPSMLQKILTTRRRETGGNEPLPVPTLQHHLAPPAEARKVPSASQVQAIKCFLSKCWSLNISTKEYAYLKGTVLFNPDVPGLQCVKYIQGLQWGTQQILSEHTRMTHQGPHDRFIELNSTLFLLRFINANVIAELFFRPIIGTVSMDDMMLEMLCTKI
# FXN GAA850 act: increases GAA850 frataxin promoter reporter activity. HEK293 lucGAA850 FXN promoter luciferase reporter, 24 h; percent of 10 µM SAHA response. activation, % at 6 µM. 0.56% of 360,000 active;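 active means activation above the average of all compounds screened plus 3 SD, cutoff fixed separately per campaign, cut at about 7.5% in these data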;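 further: 0% = DMSO wells and 100% = 10 µM SAHA wells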
# AHR activator: activators of human aryl hydrocarbon receptor; P35869; AHR-responsive luciferase reporter cells, luminescence; activation, % at 5 µM; 2.5% of 320,000 active; AID 2796; in the data active means activation above about 47%;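 further: 0% = vehicle wells and 100% = reference agonist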
# Numbers without * were called inactive; ? = inconclusive; / = no result given.
SMILES,HSF1 inhib,HSF1 activator,NR0B1 inh,FXN GAA850 act,AHR activator
Cc1nc2ccc(NC(=S)NC3CCCCC3)cc2nc1C,38,?,6.6*,6,-4
O=C1NC(c2ccc(Br)cc2)Nc2sc3c(c21)CCC3 (centres undefined),5,-5,1,-1,77*
COc1cccc(NC(=O)c2cc([N+](=O)[O-])ccc2NCc2cccnc2)c1,0,5,-2,0,66*
CC(=O)c1cccc(OCc2cc(C(=O)N3CCC(N4CCCCC4)CC3)no2)c1,-2,6,1,1,1
O=C(Nc1nccs1)c1ncc(Cl)c(Cl)c1Cl,-9,11,0,0,47*
CC(=O)Nc1nc(-c2ccccc2)nc(-c2ccccc2OC(C)=O)n1,-42,-52,-1,2,75*
Cc1nc2sc(-c3ccccc3)cc2c(=O)[nH]1,0,25,-2,5,7
CCOC(=O)c1cc2c(=O)n3ccccc3nc2n(Cc2ccco2)c1=NC(=O)c1ccccc1OC,49,100*,0,3,3
C[C@@H]1CN([C@H](C)CO)C(=O)c2cc(NC(=O)Nc3ccc(F)cc3)ccc2O[C@H]1CN(C)C(=O)Nc1ccc(C(F)(F)F)cc1,/,/,-1,-2,1
COc1ccc(NC(=O)c2c(N)no[n+]2[O-])c(OC)c1,-1,7,1,0,61*
Cc1ccc(NC(=O)CN(C)Cc2nc3ccccc3c(=O)[nH]2)c(Br)c1,24,53*,0,0,19
CCn1nc(C)cc1-c1nnc(SCC(=O)Nc2ccccc2)n1CCCOC,-3,0,0,1,-2
Cc1ccc(C(C(=O)NC2CCCCC2)N(C(=O)Cc2c[nH]c3ccccc23)c2ccccc2)o1 (centres undefined),32,58*,1,1,12
c1cncc(-c2nc(NCc3ccc4c(c3)OCO4)c3ccccc3n2)c1,10,26,-3,0,64*
CCC(C)n1cnc2c(c1=O)c1nc3ccccc3nc1n2Cc1ccc(OC)cc1 (centres undefined),37,104*,0,0,0
Nc1ccc(-n2cc(-c3ccccc3)[nH]c2=S)cc1,1,-7,1,3,24
Cc1ccc(CS(=O)(=O)c2ncc(Cl)c(C(=O)Nc3nnc(C(C)C)s3)n2)cc1,-71*,-76,-2,-8,0
COc1cccc(-n2nnnc2S(C)(=O)=O)c1,256,325*,-3,-16,-1
Cc1cc(C)n(-c2nc3ccccc3n3c(C)nnc23)n1,1,-5,-1,0,5
Cc1cc(C(=O)CN2C(=O)C(=O)N(Cc3ccccc3)C2=O)c(C)n1-c1ccc2c(c1)OCCO2,-70*,-68,1,-1,2
Cc1cc2ncn(-c3ncccc3[N+](=O)[O-])c2cc1C,-6,17,-1,3,48*
O=C1c2ccccc2[C@@H]2C[C@@H](O)[C@H](Nc3cccc(C(F)(F)F)c3)CCN12,/,/,2,-2,/
Cc1ccc(CSc2nnc(C(F)(F)F)n2Cc2ccc(F)cc2)cc1,20,32,0,3,-1
COC(=O)CC1C(=O)NCCN1C(=S)Nc1ccc(F)cc1 (centres undefined),2,-2,5.2*,0,0
COc1ccc(/C=C(\C#N)C(=O)Nc2ccccn2)cc1,24,75*,-1,1,5
SMILES,HSF1 inhib,HSF1 activator,NR0B1 inh,FXN GAA850 act,AHR activator
CCCOc1ccc(C(=O)Nc2ccc(S(=O)(=O)N3C[C@@H]4C[C@@H](C3)c3cccc(=O)n3C4)cc2)cc1,/,/,-1,0,0
CN1CCSc2ccc(C(=O)Nc3cccc(F)c3)cc21,117,160*,7.4*,5,126*
COC(=O)c1ccc(N=NN2CCCCCC2)cc1,32,75*,2,7,1
Cc1csc(NC(=O)c2nc3nc(C)cc(C)n3n2)n1,18,61*,3,5,38
Cc1cccc(N2C(=N)SCC2=O)c1C,20,77*,-1,3,2
CC1CCC(NC(=O)c2ccc3c(c2)OCO3)CC1 (centres undefined),13,?,-1,1,25
Cc1cccnc1CCNCc1c(C(=O)N2C[C@@H](C)O[C@@H](C)C2)nc2ccc(Cl)cn12,-1,3,1,2,7
Cc1[nH]c2ccccc2c1C1C(c2ccccc2)=NN=C(C(C)C)N1O (centres undefined),0,17,-1,-1,26
c1ccc2c(Nc3ccc(N4CCOCC4)cc3)nc(N3CCOCC3)nc2c1,3,-12,-2,1,72*
Cc1ccc(N/C=C2\CCCCC2=O)nc1,9,10,0,6,-4
NS(=O)(=O)c1ccc(NC(=O)COC(=O)C2(c3ccccc3F)CCCC2)cc1,-57*,-66,0,-2,3
CCOP(=O)(OCC)/C(=C/N1CCCCC1)NC(=O)c1ccccc1,-8,1,1,-1,64*
Cc1cccc(C)c1NC(=O)c1c[nH]c2ccccc12,14,38,1,1,55*
CC1=C(C(=O)Nc2ccc(C)cc2)C(c2ccc(C)o2)C2=C(CC(C)(C)CC2=O)N1 (centres undefined),-62*,-71,3,0,10
CC(/C=N/NC(=O)c1ccccc1C)=C\c1ccccc1,10,7,/,4,0
Cc1ccc2c(c1)N(C(=O)CCC(=O)NC1CCCCCC1)CC(C)O2 (centres undefined),9,18,0,-2,2
O=C(NC(c1ccc(Cl)cc1)c1cnccn1)C1CCN(Cc2cccc(C(F)(F)F)c2)CC1 (centres undefined),/,/,/,0,/
Cc1ccc(NCc2n[nH]c(=S)n2-c2cccc(Cl)c2)cc1,-1,-10,4.5*,2,8
COc1ccccc1CCNC(=O)C(=O)NCC1CCCN1S(=O)(=O)c1ccccc1 (centres undefined),-6,-10,-4,-2,6
CCOc1ccc(NCc2cccn2-c2nnc(N3CCC(C(=O)NCCCN4CCCCC4)CC3)s2)cc1,-57*,-68,0,0,3
Clc1ccc(-c2nc3cnccn3c2NC2CCCC2)cc1,1,-11,-1,1,51*
O=S(=O)(Nc1ccc(Cl)cc1)c1ccc(N2CCOCC2)c(NC(=S)NC2CC2)c1,4,9,0,0,1
O=C(COC(=O)c1cnc(Cl)c(Cl)c1)NC1CC1,/,/,2,0,1
COc1ccc(/C=C/C(=O)c2ccccc2)cc1COc1ccc(F)cc1,4,3,1,-2,0
CC1CCN(C(C(=O)Nc2ccc3c(c2)OCO3)c2ccccc2)CC1 (centres undefined),2,6,2,-2,48*
O=[N+]([O-])c1cnn(-c2nc(-c3ccco3)cc(C(F)(F)F)n2)c1,2,-10,-1,1,0
